Source: PubChem BioAssay AID1159580 (chemical genetic matrix, 2015)
Several values for one entry are separate records, joined by “and”; a condition that tells them apart may be missing. Identical values can stand only once. Screen size: about 5,500 compounds; about 2,000 (36%) were called active. About 18% were inconclusive and are not listed. Rule as the data show it: active = normalized growth mostly below about 0.91 (no sharp cut-off); inconclusive = no clear call, values can overlap the other calls; inactive = mostly above about 0.92. Some of the results follow.

Assay: chemical genetic growth profiling, strain panel (AID 1159580);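 also: tested at 20 µM; growth read once vehicle control cultures reached saturation at 30 °C; 1 = growth at the plate median or of vehicle wells; lower values mean less growth of the strain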
Conditions: S. cerevisiae deletion strains, growth OD

Measured: normalized growth

NC(N)=NS(=O)(=O)c1ccc(N)cc1
inactive: locus YAL021C, strain ccr4, hits give low values 0.976 | locus YAL026C, strain drs2, hits give low values 0.991 | locus YAL030W, strain snc1, hits give low values 0.979 | locus YBL061C, strain skt5, hits give low values 0.991 | locus YBR009C, strain hhf1, hits give low values 0.981 | locus YBR021W, strain FUR4, hits give low values 1.02 | locus YBR023C, strain chs3, hits give low values 0.981 | locus YBR171W, strain sec66, hits give low values 0.994 | locus YBR229C, strain ROT2, hits give low values 1.01 | locus YBR231C, strain swc5, hits give low values 0.993 | locus YBR279W, strain paf1, hits give low values 0.986 | locus YCL011C, strain gbp2, hits give low values 0.981 | locus YCL016C, strain dcc1, hits give low values 0.983 | locus YCL029C, strain bik1, hits give low values 1 | locus YCL061C, strain MRC1, hits give low values 1.01 | locus YCL069W, strain vba3, hits give low values 0.991 | locus YCR088W, strain abp1, hits give low values 0.992 | locus YDL005C, strain med2, hits give low values 0.987 | locus YDL035C, strain GPR1, hits give low values 1.02 | locus YDL040C, strain nat1, hits give low values 0.975 | locus YDL074C, strain BRE1, hits give low values 1.04 | locus YDL101C, strain DUN1, hits give low values 1.02 | locus YDL134C, strain PPH21, hits give low values 1.01 | locus YDL185W, strain tfp1, hits give low values 1 | locus YDL192W, strain arf1, hits give low values 0.996 | locus YDR001C, strain nth1, hits give low values 0.99 | locus YDR069C, strain doa4, hits give low values 0.986 | locus YDR101C, strain arx1, hits give low values 0.995 | locus YDR137W, strain rgp1, hits give low values 1.03 | locus YDR150W, strain NUM1, hits give low values 1.02 | locus YDR159W, strain sac3, hits give low values 0.992 | locus YDR162C, strain NBP2, hits give low values 1.01 | locus YDR195W, strain ref2 0.934 | locus YDR297W, strain sur2, hits give low values 0.984 | locus YDR318W, strain mcm21, hits give low values 0.998 | locus YDR334W, strain swr1, hits give low values 0.979 | locus YDR335W, strain msn5, hits give low values 0.992 | locus YDR388W, hits give low values 0.999 | locus YDR392W, strain spt3, hits give low values 0.99 | locus YDR502C, strain sam2, hits give low values 0.997 | locus YEL003W, strain gim4, hits give low values 0.99 | locus YEL037C, strain rad23, hits give low values 0.983 | locus YEL061C, strain CIN8 (second series), hits give low values 0.974 | locus YEL061C, strain CIN8, hits give low values 1.01 | locus YER015W, strain faa2, hits give low values 0.985 | locus YER016W, strain bim1, hits give low values 0.987 | locus YER110C, hits give low values 0.993 | locus YER111C, strain swi4, hits give low values 0.993 | locus YER155C, strain BEM2 (second series), hits give low values 0.987 | locus YER155C, strain BEM2, hits give low values 1.01 | locus YER167W, strain BCK2, hits give low values 1 | locus YFR010W, strain ubp6, hits give low values 0.99 | locus YGL078C, strain dbp3, hits give low values 0.987 | locus YGL086W, strain mad1, hits give low values 1.01 | locus YGL167C, strain pmr1, hits give low values 0.987 | locus YGL173C, strain kem1, hits give low values 0.988 | locus YGL227W, strain vid30, hits give low values 0.974 | locus YGL240W, strain doc1, hits give low values 0.997 | locus YGL248W, strain PDE1, hits give low values 1.03 | locus YGL253W, strain hxk2, hits give low values 0.986 | locus YGR078C, strain PAC10, hits give low values 1.04 | locus YGR135W, strain pre9, hits give low values 0.989 | locus YGR252W, strain gcn5, hits give low values 0.963 | locus YHR013C, strain ard1, hits give low values 0.961 | locus YHR027C, strain rpn1, hits give low values 0.976 | locus YHR030C, strain SLT2, hits give low values 1.01 and 0.978 | locus YHR079C, strain IRE1 (second series), hits give low values 0.99 | locus YHR079C, strain IRE1, hits give low values 0.97 | locus YHR094C, strain hxt1, hits give low values 0.988 | locus YHR129C, strain ARP1, hits give low values 1.02 | locus YHR142W, strain chs7, hits give low values 0.988 | locus YHR200W, strain rpn10, hits give low values 0.985 | locus YIL066C, strain RNR3, hits give low values 1.03 | locus YIL073C, strain SPO22, hits give low values 0.989 | locus YIL125W, strain kgd1, hits give low values 0.989 | locus YIR030C, strain dcg1, hits give low values 0.994 | locus YJL092W, strain hpr5, hits give low values 0.991 | locus YJL095W, strain BCK1 (second series), hits give low values 0.988 | locus YJL095W, strain BCK1, hits give low values 1.05 and 0.986 | locus YJL115W, strain asf1, hits give low values 0.966 | locus YJL129C, strain trk1, hits give low values 0.984 | locus YJL134W, strain LCB3, hits give low values 1 | locus YJL154C, strain vps35, hits give low values 0.986 | locus YJL164C, strain tpk1, hits give low values 0.984 | locus YJL166W, strain qcr8, hits give low values 0.98 | locus YJL168C, strain set2, hits give low values 0.996 | locus YJL187C, strain SWE1 (second series), hits give low values 1.03 | locus YJL187C, strain SWE1, hits give low values 0.989 | locus YJR043C, strain POL32, hits give low values 1.05
